# 15-hLO-2 inh: qHTS Assay for Inhibitors of 15-hLO-2 (15-human lipoxygenase 2) | Polyunsaturated fatty acid lipoxygenase ALOX15B (Homo sapiens), O15296 | purified 15hLO-2, xylenol orange hydroperoxide absorbance | Potency, µM (series often up to 57.1 µM), usual class: inhibitors | 110,000 tested, 0.56% active; note: nearly all actives have a fitted effect of over 60% in size
# Target sequence (O15296 whole entry, looked up): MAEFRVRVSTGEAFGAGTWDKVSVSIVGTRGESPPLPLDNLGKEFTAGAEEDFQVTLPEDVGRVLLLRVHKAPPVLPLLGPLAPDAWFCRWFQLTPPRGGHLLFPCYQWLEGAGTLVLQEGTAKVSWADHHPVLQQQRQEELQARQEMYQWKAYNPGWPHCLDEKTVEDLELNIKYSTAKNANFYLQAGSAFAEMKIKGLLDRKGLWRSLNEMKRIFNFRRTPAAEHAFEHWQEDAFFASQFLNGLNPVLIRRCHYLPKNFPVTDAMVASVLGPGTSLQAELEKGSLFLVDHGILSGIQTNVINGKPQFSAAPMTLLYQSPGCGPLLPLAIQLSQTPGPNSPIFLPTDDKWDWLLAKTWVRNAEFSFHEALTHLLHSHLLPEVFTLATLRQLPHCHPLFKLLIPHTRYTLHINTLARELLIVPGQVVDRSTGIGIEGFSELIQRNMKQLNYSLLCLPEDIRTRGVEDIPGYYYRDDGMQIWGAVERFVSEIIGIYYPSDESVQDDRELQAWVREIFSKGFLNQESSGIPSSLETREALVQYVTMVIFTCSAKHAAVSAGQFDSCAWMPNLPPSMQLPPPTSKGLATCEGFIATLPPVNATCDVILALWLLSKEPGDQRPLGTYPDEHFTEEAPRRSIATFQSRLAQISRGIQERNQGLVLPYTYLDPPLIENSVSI
#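 Purified human 15hLO-2 (50 nM) preincubated 15 min with compound, then 45 uM arachidonic acid for 90 min at RT in 25 mM Hepes pH 7.5, 0.01% Triton X-100. Hydroperoxide detected by Fe-xylenol orange; 573/405 nm absorbance ratio.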
# ALOX15 inhib: qHTS Assay for Inhibitors of 15-hLO (15-human lipoxygenase); Polyunsaturated fatty acid lipoxygenase ALOX15 (Homo sapiens), P16050; purified 15hLO-1, xylenol orange hydroperoxide absorbance; Potency, µM (doses to about 57.1 µM), hits mostly inhibitors; 74,000 tested, 1.4% active; AID 887, 2007; note: nearly all actives have a fitted effect of over 55% in size
#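 40 nM 15hLO-1 + cpd, 15 min RT; start w/ 50 uM AA (final), 6 min RT; stop/detect w/ 200 uM XO + 300 uM Fe(II) in 50 mM H2SO4, 30 min; A573/A405. Buffer 25 mM Hepes pH 7.5, 0.01% Triton X-100. No-enzyme wells as negative control.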
# Casp7 inh: qHTS Assay for Allosteric/Competitive Inhibitors of Caspase-7 | P55210 | recombinant caspase-7, Ac-DEVD-AFC fluorescence rate | Potency, µM (series often up to 57.5 µM), usual class: inhibitors | 75,000 tested, 0.02% active; active = well fitted inhibition curve with a large enough effect in the main read-out, with a control signal flat, not every such curve was filed as active; inconclusive = small, poorly fitted or top-dose-only effect, or a change in a side signal
# HEK293 cAMP ctrl: qHTS Assay for Agonists of the Thyroid Stimulating Hormone Receptor: Activators of Intracellular cAMP Concentrations in Parental HEK 293; parental HEK293 CNG cAMP sensor, membrane potential fluorescence; Potency, µM (titrated, usually from 57.1 µM), hits mostly activators; AID 938, 2007; 73,000 tested, 2.5% active; note: nearly all actives have a fitted effect of over 55% in size
#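 Counterscreen for endogenous-receptor signalling: CNG-channel HEK 293 cells report cAMP rise by membrane depolarization. After 60 min dye equilibration with 100 uM RO 20-1724, compounds incubated 30 min before bottom-read fluorescence at 590 nm.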
# TSHR ag: qHTS Assay for Agonists of the Thyroid Stimulating Hormone Receptor; 73,000 tested, 0.48% active; Thyrotropin receptor (Homo sapiens), P16473; Potency, µM (series often up to 57.1 µM), hits mostly activators; HEK293-CNG-TSHR cells (CNG channel as cAMP sensor), membrane potential dye, cAMP; active = well fitted activation curve with a large enough effect in the main read-out, with a control signal flat, not every such curve was filed as active; inconclusive = small, poorly fitted or top-dose-only effect, or a change in a side signal; inactive = no such curve, though single readings can be large or run the other way; reference of the percent scale not stated here;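 note: the control signal comes from parental cells without the receptor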
#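 HEK 293 cells stably expressing TSHR and a cAMP-gated CNG channel; parental CNG-only cells as counterscreen. Cells preloaded 60 min with membrane potential dye plus 100 uM RO 20-1724, then compound 30 min; fluorescence read at 590 nm.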
# Caspase-1 inhib: qHTS Assay for Allosteric/Competitive Inhibitors of Caspase-1; 75,000 tested, 0.03% active; Potency, µM (series often up to 57.5 µM), most hits filed as inhibitors; AID 900, 2007; Caspase-1 enzyme, Ac-WEHD-AFC fluorogenic rate
# A number is an active result; n = inactive; u = inconclusive; x = not tested or not shown; ! = repeats disagree; [ ] = remark or other dose. Sampled rows, rich in hits. Any-hit rate of the full collection: about 3%. Unless noted, calls come from the whole dose curve; as a rule, active = well fitted curve in the direction sought with a large enough effect; inconclusive = small, poorly fitted or top-dose-only effect, or another doubt; inactive = no such curve, though single readings can be large; an effect the other way counts as inactive or inconclusive.
SMILES,15-hLO-2 inh,ALOX15 inhib,Casp7 inh,HEK293 cAMP ctrl,TSHR ag,Caspase-1 inhib
O=C(Nc1ccc(Cl)cc1C(=O)Nc1ccccn1)c1ccco1,n,0.159µM,n,n,x,n
C=CCCCCCCCCCCCC(O)CC(O)COC(C)=O (stereo not drawn) (tested in a mixture with another compound),n,n,n,x,x,n
S=c1[nH]nc(-c2cc(-c3ccco3)[nH]n2)n1-c1ccccc1,n,x,x,x,x,x
Cc1cccc(Cc2c(C)nc3nc(SCC(=O)NCc4ccco4)nn3c2C)c1,n,n,n,10µM,u,n
O=c1cc(-c2ccc(F)cc2F)[nH]c2ccc(F)cc12,n[0.0915 µM],x,x,x,x,x
c1cncc(-c2nc(NCc3ccco3)c3ccccc3n2)c1,n[11.4 µM],n,n,25.1µM,u,n
Oc1c(C(c2ccccc2)N2CCN(Cc3ccccc3)CC2)sc2ncnn12 (stereo not drawn),n,n,n,32µM,u,n
COc1ccccc1NC(=O)c1ccc(-c2ccccc2F)o1,n,n,n,25.1µM,u,n
O=C(Nc1nc(-c2ccccc2)cs1)c1cccs1,n,13µM,n,u,u,n
COc1ccc(CNc2ccnc(-c3ccccc3Cl)n2)c(OC)c1,n,n,n,10µM,u,n
CCC(c1nnnn1Cc1ccc2c(c1)OCO2)N1CCN(c2ccc(F)cc2)CC1 (stereo not drawn),n,n,n,16µM,u,n
N#Cc1nc(COc2cccc(Cl)c2)oc1N1CCCC1,n,n,n,13µM,u,n
O=C(O)C(Cl)(c1ccccc1)c1ccccc1,n[11.4 µM],n[11.4 µM],n[11.5 µM],n[11.4 µM],n[11.4 µM],n[11.5 µM]
Cc1ccccc1-n1c(C)nc2ccccc21,n,n,n,n,25.1µM,n
CCN1CCN(c2nc3c(c(=O)[nH]c(=O)n3C)n2CCSc2nc3ccccc3s2)CC1,n,x,x,x,x,x
O=C(CN1CCN(S(=O)(=O)c2ccc(Br)cc2)CC1)Nc1ccc(F)cc1F,n,n,n,u,u,n
COc1ccc(-c2nnc3n2N=C(c2ccccc2)CS3)cc1OC,n,n,n,n,n,n
CC(C)CO/N=C1/[C@H]2O[C@@H]2[C@@H](O)[C@H]2[C@H]1CCn1c(=O)n(Cc3cc4c(cc3Cl)OCO4)c(=O)n12,x,n[11.4 µM],n[11.5 µM],n[11.4 µM],n[11.4 µM],n[11.5 µM]
COC(=O)[C@H]1C[C@H]2CC[C@H](O)C[C@H]2N1Cc1c(F)cccc1Cl,n,x,n,x,x,n
CCC(C)(C(=O)NC1CCCC1)N(Cc1cccs1)C(=O)Cc1cccs1 (stereo not drawn),n,n,n,2.5µM,u,n
CN(c1ccc(C(=O)Nc2nccs2)cc1)S(=O)(=O)c1ccccc1,n,n,n,32µM,u,n
Cc1nnc2ccc(N3CCN(C(=O)c4ccccc4)CC3)nn12,n,n,n,n,n,n
Cc1ccc(S(=O)(=O)N2CCN(C)CC2)cc1-c1nnc2c3ccccc3c(C)nn12,n,n,n,n,4µM,n
Cc1nc(N=Nc2cc(S(=O)(=O)O)c3cc([N+](=O)[O-])cc(S(=O)(=O)O)c3c2)c(COP(=O)(O)O)c(C=O)c1O,n,10µM!,n,n,n,n
CCn1c(SCc2nc(-c3ccccc3)no2)nc2ccccc21,n,n,n,n,32µM,n
SMILES,15-hLO-2 inh,ALOX15 inhib,Casp7 inh,HEK293 cAMP ctrl,TSHR ag,Caspase-1 inhib
O=C(NCc1nc2ccccc2[nH]1)c1cccs1,n,n,n,5µM,u,n
CC(=O)N(c1ccc2oc(=O)sc2c1)S(=O)(=O)c1ccccc1,n,16µM,n,n,n,n
O=C(Cn1ncc2c3ccccc3n(Cc3ccc(F)cc3)c2c1=O)N1CCN(c2ncccn2)CC1,n,x,x,x,x,x
COc1ccc(S(=O)(=O)N2CCN(CCO)CC2)cc1-c1nnc2c3ccccc3c(C)nn12,x,n,n,n,n,n
COC(=O)c1c(NC(=O)c2ccco2)sc(C(=O)Nc2ccc(F)cc2)c1C,n,n,n,25µM,u,n
O=S(=O)(NCc1ccccn1)c1cccc2cccnc12,x,n,n,n,n,n
C[C@@H]1C(=O)O[C@@H]2C[C@@]34[C@H]5C[C@@H](C(C)(C)C)[C@@]36[C@@H](OC(=O)[C@@H]6O)O[C@]4(C(=O)O5)[C@@]12O,x,x,x,n,n,x
CC(=O)N(OCc1ccccc1)[C@@H]1c2cc(C#N)ccc2OC(C)(C)[C@H]1O,n,u,n,n,n,n
c1ccn(-c2ccc(N3CCOCC3)cc2)c1,n,x,x,x,x,x
COc1cccc2c1OC(=O)CC2c1ccc(C)cc1 (stereo not drawn),n[0.0915 µM],x,x,x,x,x
CCC(C)(C(=O)NC1CCCC1)N(Cc1ccco1)C(=O)c1ccc2c(c1)OCO2 (stereo not drawn),n,n,n,2.5µM,u,n
CCn1c(SCc2nc(-c3ccccc3)no2)nnc1-c1cccs1,n,x,x,x,x,x
O=C(NCc1nc2ccccc2[nH]1)c1ccco1,n,n,n,n,n,n
COc1ccc(-c2cc(C(F)F)n3ncc(C(=O)NCC4CCCO4)c3n2)cc1 (stereo not drawn),n,n,u,7.94µM,u,x
Cc1nc2sccn2c1P(c1c(C)nc2sccn12)c1c(C)nc2sccn12,25.1µM,n,n,n,n,n
CN1CCN(c2ccnc(-c3ccoc3)n2)CC1,u,16µM,n,n,n,n
c1ccc(CNc2ncncc2-c2ccoc2)cc1,n,n,n,u,u,n
Cn1cc(C2=C(c3cn(CCCSC(=N)N)c4ccccc34)C(=O)NC2=O)c2ccccc21,n,20µM,n,n,u,n
Cc1ccc(Nc2ncnc3nc[nH]c23)cc1Cl,n,n,n,25.1µM,u,n
CC1CCC(C(C)C)C(OC(=O)CSc2n[nH]c(=O)[nH]c2=O)C1 (stereo not drawn),n,n,n,n,20µM,n
CCc1nnc(NC(=O)c2ccc(NS(=O)(=O)c3ccccc3)cc2)s1,x,n,n,n,n,n
O=C(NCCN1CCCC1)c1ccc(-n2c(=O)c(=O)[nH]c3ccccc32)cc1,x,n,n,n,n,n
CC(C)[C@H](NC(=O)OC(C)(C)C)[C@@H](O)CC(=O)OC(C)(C)C,x,n[11.4 µM],n[11.5 µM],n[11.4 µM],n[11.4 µM],n[11.5 µM]
C/C=C(/C(=C/C)c1ccc(O)cc1)c1ccc(O)cc1,15.8µM,25.1µM,n,x,x,n

# Compound activity (PubChem)
